Measurements from PubChem BioAssay AID1159580 (chemical genetic matrix, 2015).
Where “and” joins values, the source holds several entries; their conditions need not be identical. Identical values can stand only once. Hit rate of the full screen: of about 5,500 compounds, about 2,000 (36%) were called active. About 18% were inconclusive and are not listed. Cut-off read from the data, not from the text of the source: active = normalized growth mostly below about 0.91 (no sharp cut-off); inconclusive = no clear call, values can overlap the other calls; inactive = mostly above about 0.92. The list shows a part of the results.

Assay: chemical genetic growth profiling, strain panel (AID 1159580);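 note: tested at 20 µM; growth read once vehicle control cultures reached saturation at 30 °C; 1 = growth at the plate median or of vehicle wells; lower values mean less growth of the strain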
Conditions: S. cerevisiae deletion strains, growth OD

Measured: normalized growth

CCOC(N)=O
inactive: locus YAL013W, strain DEP1, hits give low values 0.999 | locus YAL021C, strain ccr4, hits give low values 0.989 | locus YAL026C, strain drs2, hits give low values 1 | locus YAL030W, strain snc1, hits give low values 0.994 | locus YBL061C, strain skt5, hits give low values 0.997 | locus YBR009C, strain hhf1, hits give low values 0.987 | locus YBR021W, strain FUR4, hits give low values 0.97 | locus YBR023C, strain chs3, hits give low values 0.993 | locus YBR171W, strain sec66, hits give low values 0.99 | locus YBR229C, strain ROT2, hits give low values 0.999 | locus YBR231C, strain swc5, hits give low values 0.995 | locus YBR279W, strain paf1, hits give low values 0.991 | locus YCL011C, strain gbp2, hits give low values 0.988 | locus YCL016C, strain dcc1, hits give low values 1 | locus YCL029C, strain bik1, hits give low values 1.01 | locus YCL061C, strain MRC1, hits give low values 0.995 | locus YCL069W, strain vba3, hits give low values 0.997 | locus YCR088W, strain abp1, hits give low values 1 | locus YDL005C, strain med2, hits give low values 0.986 | locus YDL035C, strain GPR1, hits give low values 1.01 | locus YDL040C, strain nat1, hits give low values 0.989 | locus YDL074C, strain BRE1, hits give low values 1 | locus YDL101C, strain DUN1, hits give low values 1 | locus YDL134C, strain PPH21, hits give low values 1.01 | locus YDL185W, strain tfp1, hits give low values 1.01 | locus YDL192W, strain arf1, hits give low values 1.01 | locus YDR001C, strain nth1, hits give low values 1 | locus YDR069C, strain doa4, hits give low values 0.985 | locus YDR101C, strain arx1, hits give low values 1 | locus YDR137W, strain rgp1, hits give low values 1.01 | locus YDR150W, strain NUM1, hits give low values 1 | locus YDR159W, strain sac3, hits give low values 0.984 | locus YDR162C, strain NBP2, hits give low values 0.973 | locus YDR195W, strain ref2 0.933 | locus YDR297W, strain sur2, hits give low values 0.992 | locus YDR318W, strain mcm21, hits give low values 1.02 | locus YDR334W, strain swr1, hits give low values 1 | locus YDR335W, strain msn5, hits give low values 0.997 | locus YDR388W, hits give low values 1.01 | locus YDR392W, strain spt3, hits give low values 0.997 | locus YDR502C, strain sam2, hits give low values 1 | locus YEL003W, strain gim4, hits give low values 0.997 | locus YEL037C, strain rad23, hits give low values 1.01 | locus YEL061C, strain CIN8 (second series), hits give low values 1.01 | locus YEL061C, strain CIN8, hits give low values 1 | locus YER015W, strain faa2, hits give low values 0.993 | locus YER016W, strain bim1, hits give low values 0.997 | locus YER110C, hits give low values 1.01 | locus YER111C, strain swi4, hits give low values 0.995 | locus YER155C, strain BEM2 (second series), hits give low values 0.994 | locus YER155C, strain BEM2, hits give low values 1 | locus YER167W, strain BCK2, hits give low values 1.01 | locus YFR010W, strain ubp6, hits give low values 0.997 | locus YGL078C, strain dbp3, hits give low values 1.01 | locus YGL086W, strain mad1, hits give low values 1.01 | locus YGL167C, strain pmr1, hits give low values 0.987 | locus YGL173C, strain kem1, hits give low values 0.982 | locus YGL227W, strain vid30, hits give low values 0.983 | locus YGL240W, strain doc1, hits give low values 0.982 | locus YGL248W, strain PDE1, hits give low values 1 | locus YGL253W, strain hxk2, hits give low values 0.993 | locus YGR078C, strain PAC10, hits give low values 0.991 | locus YGR135W, strain pre9, hits give low values 0.991 | locus YGR229C, strain SMI1, hits give low values 0.985 | locus YGR252W, strain gcn5, hits give low values 1.08 | locus YHR013C, strain ard1, hits give low values 0.975 | locus YHR027C, strain rpn1, hits give low values 0.997 | locus YHR030C, strain SLT2, hits give low values 1.01 and 0.987 | locus YHR079C, strain IRE1 (second series), hits give low values 1.01 | locus YHR079C, strain IRE1, hits give low values 0.983 | locus YHR094C, strain hxt1, hits give low values 1 | locus YHR129C, strain ARP1, hits give low values 1.01 | locus YHR142W, strain chs7, hits give low values 0.995 | locus YHR200W, strain rpn10, hits give low values 1.01 | locus YIL066C, strain RNR3, hits give low values 1.03 | locus YIL073C, strain SPO22, hits give low values 1.06 | locus YIL125W, strain kgd1, hits give low values 1 | locus YIR030C, strain dcg1, hits give low values 1 | locus YJL092W, strain hpr5, hits give low values 0.995 | locus YJL095W, strain BCK1 (second series), hits give low values 0.992 | locus YJL095W, strain BCK1, hits give low values 1.01 and 0.996 | locus YJL115W, strain asf1, hits give low values 0.999 | locus YJL129C, strain trk1, hits give low values 1 | locus YJL134W, strain LCB3, hits give low values 1.01 | locus YJL154C, strain vps35, hits give low values 1 | locus YJL164C, strain tpk1, hits give low values 0.991 | locus YJL166W, strain qcr8, hits give low values 0.99 | locus YJL168C, strain set2, hits give low values 1.02 | locus YJL187C, strain SWE1 (second series), hits give low values 1.02 | locus YJL187C, strain SWE1, hits give low values 0.997 | locus YJR043C, strain POL32, hits give low values 1.02 | locus YJR066W, strain TOR1, hits give low values 0.959
